GSH bead fluor = compound fluorescence on glutathione beads, profiling panel, artefact control, biophysical, 488/530 nm, flow cytometry; GSH beads flow cytometry, compound fluorescence 488/530 nm; hits give high values; fluorescence (KMESF) at 10 µM; 190,000 compounds, 0.25% hits; in the data active means fluorescence above about 89;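 further: glutathione beads carrying GST-tagged Bcl family fusion proteins plus one bare bead set; values are compound well signal with DMSO vehicle wells as background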
RGS7-Gao = RGS7-Galphao binding modulators, primary screen, biochemical, multiplexed bead flow cytometry; AID 1439, 2008; Guanine nucleotide-binding protein G(o) subunit alpha (Homo sapiens), P09471; actives lie on both sides; binding response (% of control), % at 10 µM; 220,000 compounds, 0.35% hits; in the data active means binding response below about 49% or above about 150%; inconclusive means no clear call, values can overlap the other calls; inactive means in between;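 further: fluorescent Galphao held in activated GDP-AlF4 state binding bead-coupled RGS7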
Target sequence (P09471 whole entry, looked up): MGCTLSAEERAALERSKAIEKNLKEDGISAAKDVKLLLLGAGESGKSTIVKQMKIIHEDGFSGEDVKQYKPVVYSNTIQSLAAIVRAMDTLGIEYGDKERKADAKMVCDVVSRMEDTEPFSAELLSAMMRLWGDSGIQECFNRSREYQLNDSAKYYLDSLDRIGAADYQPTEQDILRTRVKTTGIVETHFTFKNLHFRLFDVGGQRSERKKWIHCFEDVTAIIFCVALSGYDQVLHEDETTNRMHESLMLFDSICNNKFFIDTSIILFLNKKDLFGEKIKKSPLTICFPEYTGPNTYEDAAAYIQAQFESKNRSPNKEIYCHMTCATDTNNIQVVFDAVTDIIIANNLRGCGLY
RGS16-Gao = modulators of RGS16 binding to Galphao, primary screen, biochemical, human proteins, multiplexed bead flow cytometry. bead-based flow cytometry RGS16-Galphao binding, fluorescence; actives lie on both sides. binding response (% of control), % at 10 µM. 220,000 compounds, 0.38% hits. AID 1441, 2008;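 further: Galphao activated by GDP with aluminum fluoride before binding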
Target sequence (O15492 whole entry, looked up): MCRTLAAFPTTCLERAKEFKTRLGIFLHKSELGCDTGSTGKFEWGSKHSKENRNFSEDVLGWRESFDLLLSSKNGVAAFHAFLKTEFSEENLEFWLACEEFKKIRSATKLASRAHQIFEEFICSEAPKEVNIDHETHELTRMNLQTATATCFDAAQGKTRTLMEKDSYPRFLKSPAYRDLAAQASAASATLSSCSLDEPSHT
Target sequence (P09471 whole entry, looked up): as the sequence (P09471 whole entry, looked up) above
Avidin fluor = green autofluorescence of compounds with avidin beads – biophysical, 488/530 nm, flow cytometry, artefact control, profiling panel | 220,000 compounds, 0.38% hits | fluorescence (KMESF) at 10 µM | compound fluorescence 488/530 nm; hits give high values | AID 1775, 2009; in the data active means fluorescence above about 47
RGS8-Gao reg = RGS8-Galphao binding modulators, primary screen, biochemical, multiplexed bead flow cytometry; Guanine nucleotide-binding protein G(o) subunit alpha (Homo sapiens), P09471; actives lie on both sides; response (percent of control binding), % at 10 µM; 220,000 compounds, 0.34% hits; AID 1423, 2008; in the data active means response below about 60% or above about 140%; inactive means in between;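 further: Galphao activated as the GDP aluminium fluoride complex binding bead-coupled RGS8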
RGS4-Gao reg = modulators of RGS4 binding to Galphao, primary screen, biochemical, multiplexed bead flow cytometry | Guanine nucleotide-binding protein G(o) subunit alpha (Homo sapiens), P09471 | actives lie on both sides | binding response (% of control), % at 10 µM | 220,000 compounds, 0.33% hits | AID 1415, 2008; in the data active means binding response below about 49% or above about 150%; inactive means in between;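 further: fluorescent Galphao activated with aluminum fluoride binding bead-coupled RGS4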
RGS4-Gao HTS = modulators of RGS–Galpha-o binding, primary screen, biochemical, multiplexed beads, flow cytometry, RGS4/7/8/16/19 | AID 1504, 2009 | RGS4–Galpha-o binding response, % at 10 µM | multiplexed bead flow cytometry | shares compounds with RGS16-Gao | 1,600 compounds, 99% hits;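 further: fluorescently labeled Galpha-o bound to GDP with aluminium fluoride binding biotinylated RGS beads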
Biotin-avidin = disruption of biotin probe capture by avidin, counter-screen for RGS protein interaction modulators, biochemical, flow cytometry, bead-based; AID 1783, 2009; inhibition, % at 10 µM; shares compounds with RGS16-Gao; streptavidin beads, fluorescein-biotin binding; 1,700 tested, under 10 active;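 active means inhibition above 50%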;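 further: median green fluorescence of gated singlet beads compared with DMSO control wells; 0% = DMSO wells and 100% = complete loss of bead fluorescence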
RGS8-Gao single = RGS8-Galphao binding modulators, confirmation, biochemical, multiplexed bead flow cytometry, single concentration; shares compounds with RGS16-Gao; bead-based flow cytometry RGS8-Galphao binding, fluorescence; actives lie on both sides; binding response (% of control), % at 10 µM; 1,700 compounds, 3% hits; in the data active means binding response below about 72% or above about 130%; inactive means in between;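 further: Galphao activated as GDP AlF4 complex before binding bead RGS8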
RGS7-Gao confirm = RGS7-Galphao binding modulators, confirmation, biochemical, multiplexed bead flow cytometry, single concentration | bead-based flow cytometry RGS7-Galphao binding; actives lie on both sides | 1,700 compounds, 7.8% hits | response (percent of control binding), % at 10 µM | shares compounds with RGS16-Gao; in the data active means response below about 75% or above about 130%; inactive means in between;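 further: fluorescent Galphao activated with GDP and aluminum fluoride binding bead-coupled RGS7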
RGS16-Gao conf = modulators of RGS16-Galphao protein binding, confirmation, biochemical, single concentration, multiplexed bead flow cytometry; shares compounds with RGS16-Gao; bead-based flow cytometry; actives lie on both sides; response (% of control binding), % at 10 µM; 1,700 compounds, 4% hits; AID 1838, 2009; in the data active means response below about 74% or above about 130%; inactive means in between;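 further: Galphao activated as the GDP aluminium fluoride complex binding bead-coupled RGS16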
RGS4-Gao confirm = modulators of RGS4-Galphao protein binding, confirmation, biochemical, single concentration, multiplexed bead flow cytometry | 1,700 compounds, 4% hits | actives lie on both sides | shares compounds with RGS16-Gao | binding response (% of control), % at 10 µM | AID 1840, 2009; in the data active means binding response below about 74% or above about 130%; inactive means in between
RGS19-Gao conf = regulators of RGS19-Galphao binding, confirmation, biochemical, single point, multiplexed bead flow cytometry; shares compounds with RGS16-Gao; bead-based flow cytometry RGS19-Galphao binding; actives lie on both sides; response (percent of control binding), % at 10 µM; 1,700 compounds, 5% hits; in the data active means response below about 50% or above about 160%; inactive means in between;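 further: 100% = no compound control and 0% = blank background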
The depositor's hits bear a star; [ ] = remark or other dose. Shown are actives, neighbours in structure and some others; about 1.2% of the full set was active somewhere. Unless noted, how the calls were made is not given here.

How did O=c1[nH]c2c(cnn2-c2ccc(Cl)cc2)c(=O)n1-c1cccc(Cl)c1 do in these assays?
RGS7-Gao: inconclusive; RGS16-Gao: 103; Avidin fluor: 6; RGS8-Gao reg: 101; RGS4-Gao reg: 103

How did O=C(C1CCN(S(=O)(=O)c2ccc(F)cc2)CC1)N1CCOCC1 do in these assays?
GSH bead fluor: 4; RGS7-Gao: 168*[activator]; RGS16-Gao: 100; Avidin fluor: 110*; RGS8-Gao reg: 95; RGS4-Gao reg: 115; RGS4-Gao HTS: 115*; Biotin-avidin: 0; RGS8-Gao single: 104; RGS7-Gao confirm: 104; RGS16-Gao conf: 104; RGS4-Gao confirm: 105; RGS19-Gao conf: 100

What do the screens show for `C/C(=N/NC(=O)Cc1cccn1C)c1ccccc1`?
GSH bead fluor: 22; RGS7-Gao: 46*; RGS16-Gao: 49; Avidin fluor: 2; RGS8-Gao reg: 47*; RGS4-Gao reg: 71; RGS4-Gao HTS: 71*; Biotin-avidin: 0; RGS8-Gao single: 101; RGS7-Gao confirm: 94; RGS16-Gao conf: 102; RGS4-Gao confirm: 100; RGS19-Gao conf: 92

How did CC1CCCC(C)N1CC(O)COc1c(F)cc(Br)cc1F (stereo not given) do in these assays?
GSH bead fluor: 15; RGS7-Gao: inconclusive; RGS16-Gao: 103; Avidin fluor: 9; RGS8-Gao reg: 101; RGS4-Gao reg: 101

Results for O=C(NCCN1CCN(c2cccc(Cl)c2)CC1)C1CCCN(S(=O)(=O)c2cnc[nH]2)C1 (stereo not given) ?
GSH bead fluor: 15; RGS7-Gao: 114; RGS16-Gao: 203; Avidin fluor: 5; RGS8-Gao reg: 142*[activator]; RGS4-Gao reg: 116; RGS4-Gao HTS: 116*

Results for Cc1ccc(NC(=S)N2CCOCC2)c(C)c1 ?
GSH bead fluor: 17; RGS7-Gao: 110; RGS16-Gao: 107; Avidin fluor: 44; RGS8-Gao reg: 103; RGS4-Gao reg: 105

Results for CCOc1cc(-c2nnc(-c3ccco3)o2)cc(OCC)c1OCC ?
GSH bead fluor: 35; RGS7-Gao: 156*[activator]; RGS16-Gao: 96; Avidin fluor: 194*; RGS8-Gao reg: 102; RGS4-Gao reg: 119; RGS4-Gao HTS: 119*; Biotin-avidin: 0; RGS8-Gao single: 101; RGS7-Gao confirm: 106; RGS16-Gao conf: 97; RGS4-Gao confirm: 99; RGS19-Gao conf: 87

Results for CCCc1nc2oc3c(NCCOCCO)ncnc3c2c2c1COC(C)(C)C2 ?
GSH bead fluor: 27; RGS7-Gao: 173*[activator]; RGS16-Gao: 162; Avidin fluor: 20; RGS8-Gao reg: 127; RGS4-Gao reg: 165*[activator]; Biotin-avidin: -2; RGS8-Gao single: 101; RGS7-Gao confirm: 102; RGS16-Gao conf: 96; RGS4-Gao confirm: 100; RGS19-Gao conf: 76

How did O=C(c1cncs1)N1CCCC(CNS(=O)(=O)c2cccs2)C1 (stereo not given) do in these assays?
GSH bead fluor: 17; RGS7-Gao: 95; RGS16-Gao: 94; Avidin fluor: 11; RGS8-Gao reg: 97; RGS4-Gao reg: 97

How did Cc1cc(=O)oc2cc(Oc3ccc([N+](=O)[O-])cc3[N+](=O)[O-])ccc12 do in these assays?
GSH bead fluor: 9; RGS7-Gao: 91; RGS16-Gao: 25*; Avidin fluor: 8; RGS8-Gao reg: 75; RGS4-Gao reg: 93; RGS4-Gao HTS: 93*; Biotin-avidin: 1; RGS8-Gao single: 104; RGS7-Gao confirm: 103; RGS16-Gao conf: 109; RGS4-Gao confirm: 103; RGS19-Gao conf: 123

Results for O=C(NCC1(N2CCOCC2)CCCCC1)c1cccc(S(=O)(=O)N2CCc3ccccc3C2)c1 ?
GSH bead fluor: 19; RGS7-Gao: 101; RGS16-Gao: 106; Avidin fluor: 12; RGS8-Gao reg: 102; RGS4-Gao reg: 100

Results for COc1ccccc1NC(=O)Cn1nc(-c2ccc(Cl)cc2)c2ccccc2c1=O ?
GSH bead fluor: 21; RGS7-Gao: 100; RGS16-Gao: 98; Avidin fluor: 14; RGS8-Gao reg: 101; RGS4-Gao reg: 99

How did Cc1ccccc1NC(=O)N1CCN(c2ncccn2)CC1 do in these assays?
GSH bead fluor: 17; RGS7-Gao: 99; RGS16-Gao: 99; Avidin fluor: 10; RGS8-Gao reg: 99; RGS4-Gao reg: 99

Results for COc1cccc(-c2noc(CCCC(=O)N3CCOCC3)n2)c1 ?
GSH bead fluor: 23; RGS7-Gao: 102; RGS16-Gao: 103; Avidin fluor: 14; RGS8-Gao reg: 98; RGS4-Gao reg: 95

What do the screens show for `O=C(CCC1CCCN(C(=O)c2ccsc2)C1)NCc1ccc(F)c(F)c1` (stereo not given)?
GSH bead fluor: 12; RGS7-Gao: 97; RGS16-Gao: 96; Avidin fluor: 8; RGS8-Gao reg: 102; RGS4-Gao reg: 101

Screening data as filed in PubChem.
